# From PubChem BioAssay AID652042 (Broad Institute, 2013)
# The whole screen tested about 1,100 compounds, of which about 350 (32%) were called active. A selection follows. Measured potencies and affinities stand elsewhere. A number with no mark means an inactive call. The rule behind the calls is not given here.
# Experiment: CEM21 lymphoblast cell cytotoxicity, dose response, cytotoxicity control for viral fusion inhibitor project, CellTiter-Glo luminescence, cherry-picked (AID 652042)
# Details: CEM21 cells viability, CellTiter-Glo ATP luminescence, 24 h; series mostly up to 35 µM; activity change, negative = cytotoxicity: at the top concentration
row,Compound,"activity change, negative = cytotoxicity"
1,COCC(=O)Nc1ccc2c(c1)C(=O)N(C)C[C@@H](OC)[C@@H](C)CN(C)[C@H](C)CO2,-2.08%
2,CCOC1=C2[C@@H](CN(S(=O)(=O)c3ccccc3C)[C@H]2c2ccc(Cl)cc2)[C@H]2C(=O)NC(=O)[C@H]2C1,7.02%
3,Cc1sc2ncnc(N3CCC(C(=O)Nc4cc(S(C)(=O)=O)ccc4Cl)CC3)c2c1C,-1.01%
4,COC(=O)C1=C(C)N(CC2CC2)C(=O)N[C@H]1c1ccc(Br)cc1,-13.3%
5,O=C(NCc1ccco1)c1ccc(Cn2c(=O)c3sccc3n(Cc3cccc(F)c3)c2=O)cc1,-4.41%
6,CC[C@@]1(C(=O)OC)N[C@H](CN(C)C(=O)COc2ccccc2)[C@@H]2C(=O)N(Cc3ccccc3)C(=O)[C@@H]21,1.91%
7,C[C@@H]1CN([C@@H](C)CO)C(=O)c2cc(C3=CCCC3)cnc2O[C@@H]1CN(C)Cc1ccc(C(=O)O)cc1,-7.71%
8,C[C@H]1CN([C@@H](C)CO)C(=O)Cc2cc(N(C)C)ccc2O[C@H]1CN(C)Cc1ccc(Cl)c(Cl)c1,-11.3%
9,O=C(NCc1ccccc1)c1ccc(C(=O)NCc2ccccc2)cc1,-1.78%
10,C=C(C)c1cccc(C(C)(C)NC(=O)Nc2ccc(Cl)cn2)c1,0.575%
11,Cc1ncccc1C(=O)N1CCCC(C(=O)c2ccc3c4c(cccc24)CC3)C1 (stereo unspecified),-1.97%
12,CCOc1ccc(N(C)S(=O)(=O)c2cc(-c3cc(C)no3)ccc2C(C)C)cc1,-27.4%
13,COc1ccc(NC(=O)c2ccc(Cl)c(S(=O)(=O)N3CCc4ccccc4C3)c2)cn1,-19.1%
14,Cc1ccc(NC(=O)c2ccc(CN3CCc4ccccc4C3)cc2)cc1,-25.9%
15,Cc1ccc2c(c1)c1c3n2CCN(CCC#N)C3CCC1 (stereo unspecified),1.35%
16,CC(CCc1ccco1)NC(=O)CCc1nnc2ccc(NCc3ccccc3Cl)nn12 (stereo unspecified),-16.5%
17,Cc1ccc(S(=O)(=O)N2CCC(=O)N(CCOC(=O)Nc3cccc(Cl)c3)CC2)cc1,-2.62%
18,COc1ccccc1Oc1ccc(S(=O)(=O)NCc2ccccn2)cc1,-8.66%
19,COc1ccc(C)cc1NC(=O)CCNS(=O)(=O)c1ccc2c(c1)CC(C)N2C(C)=O (stereo unspecified),9.67%
20,O=C(C[C@H]1C[C@@H]2c3cc(NC(=O)C4CCOCC4)ccc3O[C@@H]2[C@@H](CO)O1)NCc1ccccc1F,-3.22%
21,CC(C)CCN(N=O)[C@@H](Cc1ccccc1)CN(N=O)[C@@H](Cc1ccccc1)CN(C)N=O,-15.3%
22,COc1ccc(-c2cc(=O)oc3c(C)c(O)ccc23)cc1,-5.8%

row,Compound,"activity change, negative = cytotoxicity"
1,O=C(NCCc1ccccc1)c1ccc2c(c1)OCCO2,-9.04%
2,C=C1CCN([C@@H](Cc2ccccc2)C(=O)NCCC(C)C)S(=O)(=O)c2ccccc21,-5.67%
3,CSCCC(NS(=O)(=O)c1ccc2c(c1)oc(=O)n2C)C(=O)NC1CCCc2ccccc21 (stereo unspecified),4.91%
4,CC(=O)c1ccc([C@H]2C[C@@]34CN(C(=O)OC(C)(C)C)S(=O)(=O)[C@H]3C[C@H]2O4)cc1,2.58%
5,CN(C)CC(=O)Nc1ccc2c(c1)[C@H]1C[C@@H](CC(=O)NCCc3ccccc3)O[C@H](CO)[C@H]1O2,-2.04% [at 30 µM]
6,O=C(Nc1cccc(C(=O)O)c1)Nc1ccc2c(c1)OCO2,-7.93%
7,COc1ccc(NC(=O)C2CCCN2S(=O)(=O)c2ccc3c(c2)CCC(=O)N3)cc1Cl (stereo unspecified),-0.458%
8,O=C(COc1ccc(-n2cnnn2)cc1)Nc1ccc(F)c(F)c1,3.75%
9,Cn1cccc1C(=O)OCC(=O)NCCc1ccc(S(N)(=O)=O)cc1,6%
10,Cc1cc2c3c(c1)C1(SCC(=O)N1c1ccc(F)cc1)C(=O)N3C(C)(C)CC2C (stereo unspecified),-0.52% [at 16 µM]
11,CCN(CC)S(=O)(=O)c1cc(NC(=O)C(=O)c2c(-c3ccccc3)cc3ccccn23)ccc1C,-16%
12,CC(C)N(Cc1nc(-c2ccccc2)no1)C(=O)CN(C)S(=O)(=O)c1ccc(Br)cc1,-16%
13,O=C(C[C@H]1C=C[C@@H](NC(=O)Nc2ccccc2F)[C@@H](CO)O1)NCc1ccc(Cl)cc1,-7.24%
14,COc1cccc(S(=O)(=O)N[C@H]2CC[C@H](CC(=O)NCc3ccncc3)O[C@@H]2CO)c1,1.11%
15,O=C(C[C@H]1CC[C@@H](NC(=O)Nc2ccccc2F)[C@@H](CO)O1)NCc1ccc(Cl)cc1,0.724%
16,COc1cccc(CNC(=O)C[C@@H]2C=C[C@H](NC(=O)C3CCC3)[C@H](CO)O2)c1,0.694%
17,O=C(C[C@@H]1CC[C@@H](NC(=O)c2ccncc2)[C@H](CO)O1)NCCc1ccncc1,-1.24%
18,O=C(NCC[C@@H]1CC[C@@H](NS(=O)(=O)c2ccccc2F)[C@@H](CO)O1)c1ccc(F)cc1,-1.41%
19,COC(=O)[C@@]1(C)[C@H]2C(=O)N(Cc3ccccc3)C(=O)[C@H]2[C@H]2CN=C(SCc3ccc(C#N)cc3)N21,-13.8%
20,CN(C[C@H](Cc1ccccc1)N(C[C@H](c1ccccc1)N(CCc1ccccc1)N=O)N=O)N=O,-4.42%
21,N#Cc1ccc(C(c2nnnn2CCc2ccccc2)N2CCCCCC2)cc1 (stereo unspecified),-20.5%
22,Cc1ccc(C(c2nnnn2CS(=O)(=O)c2ccc(C)cc2)N2CCCC2)cc1 (stereo unspecified),-1.57%

row,Compound,"activity change, negative = cytotoxicity"
1,COc1ccc(NC(=O)Nc2ccc3c(c2)C(=O)N([C@@H](C)CO)C[C@H](C)[C@H](CN(C)Cc2ccncc2)OCCCC[C@H](C)O3)cc1,-11.8%
2,Cc1ccc(C(C(=O)NC2CCCCC2)N(C(=O)c2csnn2)C2CCCC2)o1 (stereo unspecified),4.56% [at 16 µM]
3,Cc1ccc(-c2nnn(CC(=O)N(CC3CCCO3)C(C(=O)NC3CCCCC3)c3ccc(F)cc3)n2)o1 (stereo unspecified),-2.01%
4,COc1ccc(NC(=O)CN2CCC(C(N)=O)(N3CCCCC3)CC2)cc1,5.51%
5,CC1CCN(C(=O)c2ncn3c2C(=O)N[C@@H](C)C3)CC1,-5.66%
6,COc1ccc(-c2cc(C3CCN(c4cc(Cl)nc(N)n4)CC3)[nH]n2)cc1,-13.3%
7,CCOc1ccc(OCc2cccc(C(=O)N/N=C/c3cccnc3)c2)cc1,-2.87%
8,CC(c1nc2ccccc2c(=O)[nH]1)N(C)CCOc1ccc(Cl)cc1 (stereo unspecified),-7.82%
9,Cc1ccc(S(=O)(=O)N(C)C)cc1NC(=O)COc1ccccc1C(=O)Nc1ccccc1,-16.9%
10,CC(C)CCN(C(=O)c1csnn1)C(C(=O)NC1CCCC1)c1ccc(F)cc1 (stereo unspecified),-7.24%
11,Cc1ccccc1CCN(C(=O)c1csnn1)C(C(=O)NC1CCCC1)c1ccncc1 (stereo unspecified),-5.49%
12,CCOC(=O)c1ccc(NC2c3ncccc3C(=O)N2Cc2ccc(F)cc2)cc1 (stereo unspecified),-4.33%
13,COc1cc(NC2c3ccccc3C(=O)N2Cc2ccccc2)cc(OC)c1OC (stereo unspecified),3.26%
14,COc1ccc(-c2cc(=O)oc3c(C)c(O)c(CN(C)C)cc23)cc1,5.55%
15,COc1ccc(S(=O)(=O)NNC(=O)C2Cc3c(ccc4ccccc34)O2)cc1 (stereo unspecified),-11.3%
16,CC(C)n1c(NCCc2ccccc2)nc2c1c(=O)n(C)c(=O)n2C,-25.5%
17,CN(C)S(=O)(=O)c1ccc(N2CCCC2)c(C(=O)NCCc2ccc(F)cc2)c1,-0.85%
18,CC[C@]1(C(=O)OC)[C@H]2C(=O)N(Cc3ccccc3)C(=O)[C@H]2[C@H]2CN=C(SCc3ccc(C)cc3)N21,-9.52%
19,COc1ccc(CCN2C(=O)c3[nH]nc(-c4ccccc4O)c3C2c2cccc(O)c2)cc1OC (stereo unspecified),-2.82%
20,COCc1[nH]nc2c1C(c1ccc(F)cc1)N(Cc1ccccc1)C2=O (stereo unspecified),-2.79%
21,COc1ccc(CCN2C(=O)c3[nH]nc(-c4ccccc4O)c3C2c2ccc(C)cc2)cc1OC (stereo unspecified),-12.2%
22,COc1ccc(OC)c(CN2C(=O)c3ccccc3C2c2nnnn2-c2c(C)cccc2C)c1 (stereo unspecified),-7.17%

row,Compound,"activity change, negative = cytotoxicity"
1,O=C1c2cccnc2C(Nc2ccc(S(=O)(=O)N3CCCCC3)cc2)N1Cc1ccccc1 (stereo unspecified),-1.7%
2,CCc1ccc(C(=O)CN2C(=O)NC(C)(c3ccc(C)cc3)C2=O)cc1 (stereo unspecified),-3.88%
3,Nc1ccc(S(=O)(=O)c2ccc(N3CCOCC3)c(N)c2)cc1,-0.149%
4,CN(C)CC(=O)Nc1ccc2c(c1)[C@H]1C[C@H](CC(=O)NCc3cccc(F)c3)O[C@@H](CO)[C@H]1O2,3.37%
5,COc1ccc(OC)c(NC(=O)COc2ccc3c(c2)CCC3)c1,-4.42%
6,Cc1ccc(C(C(=O)NC(C)(C)C)N(Cc2cccs2)C(=O)c2csnn2)cc1 (stereo unspecified),-7.49%
7,O=C(C[C@H]1C[C@H]2c3cc(NC(=O)C4CCC4)ccc3O[C@H]2[C@H](CO)O1)NCc1ccc2c(c1)OCO2,-5.87%
8,COCCNC(=O)C[C@@H]1C[C@H]2c3cc(N(C)C)ccc3O[C@H]2[C@@H](CO)O1,-4.55%
9,O=C(C[C@H]1C[C@@H]2c3cc(NS(=O)(=O)c4ccc(F)cc4)ccc3O[C@@H]2[C@H](CO)O1)NCCc1ccccc1,-9.09%
10,O=C(C[C@@H]1C[C@@H]2c3cc(NC(=O)C4CCC4)ccc3O[C@@H]2[C@@H](CO)O1)NCc1ccc2c(c1)OCO2,-2.71%
11,O=C(C[C@@H]1C[C@H]2c3cc(NC(=O)C4CCOCC4)ccc3O[C@H]2[C@@H](CO)O1)NCc1ccccc1,3.13%
12,O=C(C[C@H]1C[C@H]2c3cc(NS(=O)(=O)c4ccc(F)cc4)ccc3O[C@H]2[C@@H](CO)O1)NCc1ccccc1F,-12.4%
13,CCOC(=O)[C@H]1[C@H]2COc3ccccc3[C@@H]2N2C(=O)c3c(C)cc(C)cc3NC(=O)[C@@]12C,-6.54%
14,O=C(C[C@@H]1C[C@@H]2c3cc(NC(=O)C4CCOCC4)ccc3O[C@@H]2[C@H](CO)O1)NCc1ccccc1F,-0.819%
15,Cc1ccc(S(=O)(=O)N(C)c2ccc(C(=O)N3CCN(Cc4ccc5c(c4)OCO5)CC3)cc2)cc1,-23%
16,CCC1(c2ccccc2)NC(=O)N(CC(=O)Nc2cc(S(=O)(=O)N3CCCCC3)ccc2OC(C)C)C1=O (stereo unspecified),2.14%
17,c1ccc2c(c1)OCC(c1csc3ncnc(N4CCOCC4)c13)O2 (stereo unspecified),-16.5%
18,COc1ccc([C@@H]2[C@@H]3C(=O)N(C(C)(C)C)C(=O)[C@@H]3[C@]3(CC(C)C)C(=O)N(c4ccccc4)C(=O)N23)cc1,-2.8%
19,CCS(=O)(=O)N[C@H]1CC[C@@H](CC(=O)NCc2ccc(Cl)cc2)O[C@@H]1CO,-7.14%
20,CC12CC3CC(C)(C1)CC(C(=O)NCc1ccncc1)(C3)C2,-0.744%
